Bioassay records (PubChem)
A selection: hits, their analogues and other compounds. The true share with any hit is near 17%.
HepG2 tox: HepG2 cytotoxicity, counter-screen for TGF-b inhibitors; actives 0.76% (n = 410,000); HepG2 CAGA-GFP viability, ATP luminescence, 18 h; Potency, µM (top dose mostly 46.1 µM), for inactives: at the top dose activity change, negative = cytotoxicity, hits mostly cytotoxic
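HepG2 CAGA-GFP cells (1000/well, DMEM with 1% FBS) received compound, then TGF-beta at 500 pg/mL final, and were incubated 18 hours at 37 degrees C. Viability was read by CellTiter-Glo luminescence. Media-only wells were set as complete cell-killing and DMSO as no toxicity.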
HT1080 IDH1KD tx: kills HT-1080 cells with IDH1 knockdown. actives 2% (n = 360,000). Potency, µM (highest dose often 46.1 µM), for the others: top-dose activity, negative = toxicity, hits mostly cytotoxic. HT-1080 IDH1 knockdown viability, ATP luminescence, 48 h. AID 686971;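 also: 0% = DMSO wells and -100% = cell-free medium wells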
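In this qHTS, HT-1080 cells depleted of IDH1 are exposed for 48 h at 37 °C to compound titrations. Toxicity is scored from CellTiter-Glo luminescence, with DMSO as full viability and medium alone as none.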
TGFb SMAD3 inh: TGF-b pathway inhibition | HepG2 CAGA-GFP TGF-b/SMAD3 reporter, GFP fluorescence, 18 h; TGF-beta stimulated, 500 pg/mL final | Potency, µM (doses to about 46.1 µM), inactives show at the top dose activity, negative = inhibition, actives largely listed as inhibitors | actives 1.2% (n = 410,000) | AID 588855; also: % is scaled to controls: 0 for no effect and ±100 for the full control effect; nearly all actives have a fitted effect of over 65% in size
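Per well, imaged GFP fluorescence of HEPG2 CAGA-GFP cells gives the signal; cells get compound, then TGF-beta (500 pg/mL final), 18 h at 37 degrees C; %Activity versus -TGF-beta and +DMSO controls.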
DT40 TDP1 no CPT: qHTS for Inhibitors of human tyrosyl-DNA phosphodiesterase 1 (TDP1): qHTS in cells in absence of CPT | DT40 Tdp1-/- hTDP1 cells, no CPT, ATP luminescence, 48 h | Potency, µM (top dose mostly 46.2 µM), for the others: at the highest dose activity change, negative = growth inhibition, usual class: inhibitors | actives 15% (n = 420,000); also: % is scaled to controls: 0 for no effect and ±100 for the full control effect; nearly all actives have a fitted effect of over 55% in size
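Readout: luminescence from CellTiter-Glo after 30 min in the dark at RT. Cells: DT40 Tdp1-/- with stable hTDP1, 400/well. Exposure: compounds alone, ≥48 hr, 37 °C.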
DT40 TDP1 CPT: growth inhibition of DT40 Tdp1-/-;hTDP1 cells with camptothecin (screen for TDP1 inhibitors); chicken DT40 Tdp1-/-;hTDP1 cells + 20 nM CPT, ATP luminescence, 48 h; Potency, µM (doses to about 46.2 µM), for the others: at the highest dose activity change, negative = growth inhibition, most hits filed as inhibitors; actives 12% (n = 420,000); AID 686979; also: % is scaled to controls: 0 for no effect and ±100 for the full control effect; nearly all actives have a fitted effect of over 55% in size
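Cell growth measured by CellTiter-Glo luminescence after a minimum 48 h, 37 C compound exposure with 20 nM CPT in Tdp1-knockout DT40 cells stably expressing hTDP1, seeded 400/well; qHTS titration format.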
HT1080NT lethal: kills 2HG-producing HT-1080-NT fibrosarcoma cells; HT-1080-NT fibrosarcoma viability, CellTiter-Glo ATP luminescence, 48 h; Potency, µM (series often up to 46.1 µM), for the others: top-dose activity, negative = less viability, hits mostly cytotoxic; actives 1.6% (n = 360,000); AID 686970;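 also: NT is the 2HG producing partner of a matched IDH1 knockdown line; 0% = DMSO-treated cells and -100% = media-only wells without cells; nearly all actives have a fitted effect of over 55% in size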
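Toxicity toward the 2HG-producing NT line was scored as %Activity, normalised to DMSO and no-cell wells, from CellTiter-Glo luminescence after 48 hours' treatment.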
* hit, by the source's call; u = inconclusive; x = no result shown; [ ] = remark or other dose. Calls follow the shape of the dose curve; as a rule, active = well fitted curve in the direction sought with a large enough effect; inconclusive = small, poorly fitted or top-dose-only effect, or another doubt; inactive = no such curve, though single readings can be large; an effect the other way counts as inactive or inconclusive. Potency is read from the fitted curve at half-maximal effect.

SMILES | HepG2 tox | HT1080 IDH1KD tx | TGFb SMAD3 inh | DT40 TDP1 no CPT | DT40 TDP1 CPT | HT1080NT lethal
COc1ccc2oc(-c3ccc(C)c(NC(=O)c4ccc(N5CCCCC5)c([N+](=O)[O-])c4)c3)nc2c1 | -4% | x | -12% | 3% | -2% | x
COc1ccc(NC(=O)N2CCCc3ccccc32)c(OC)c1 | -3% | 2% | -10% | 7% | -27% | 3%
Cc1ccc(C(C)C)c(OCCn2ccnc2C)c1 | -4% | 0% | -7% | 23µM* | 16µM* | -30%
CC(=O)c1c(C)[nH]c(C(=O)CSc2nc3ccc(C)cc3[nH]2)c1C | -40% | -12% | u | 15µM* | u | 0%
CC(OC(=O)Cc1n[nH]c(=O)c2ccccc12)C(=O)Nc1cc(Cl)cc(Cl)c1 (stereo unspecified) | -17% | -15% | u | 23µM* | u | -22%
O=C1c2cccc3cccc(c23)C(=O)N1OS(=O)(=O)c1ccc(Br)cc1 | 17% | 7% | 0% | 10µM* | u | 6%
c1ccc(-c2nc3ccccc3c3nc4ccccc4n23)cc1 | 11% | 17% | 44% | -5% | 7% | 5%
CCc1cccc(NC(=O)c2snc3c(=O)[nH]cnc23)c1 | -7% | 4% | 15% | -13% | -8% | 18%
CN(C)S(=O)(=O)c1cccc(NC(=O)CN2C(=O)C3C4C=CC(C4)C3C2=O)c1 (stereo unspecified) | 11% | 18% | 2% | -2% | -2% | 27%
CCOc1ccc(NC2c3ccccc3C(=O)N2Cc2ccco2)cc1 (stereo unspecified) | -20% | -6% | -25% | 12µM* | 16µM* | -4%
COC(=O)C1=CN(Cc2ccc(OC)cc2)C=C(C(=O)OC)C1c1ccsc1 | -12% | -21% | u | u | 21µM* | -6%
CN(CC(=O)NCc1ccccc1)S(=O)(=O)c1ccc2[nH]c3c(c2c1)CCCC3 | -22% | x | u | u | u | x
Cc1ccc(OC(C)C(=O)N2CC(=O)Nc3ccccc32)c(C)c1 (stereo unspecified) | 8% | 22% | -4% | -26% | -5% | 29%
CCc1ccc(C2CC(=O)Nc3c2c(C)nn3-c2nc(C)cc(C)n2)cc1 (stereo unspecified) | -43% | x | u | 21µM* | 21µM* | x
Cn1c(=O)c2c(nc(NCc3ccccc3)n2Cc2ccccc2)n(C)c1=O | -19% | x | -56% | 4.1µM* | 8.2µM* | x
CCN(CC)S(=O)(=O)c1ccc(NC(=O)Nc2cccc(C(F)(F)F)c2)cc1 | 11µM* | u | u | 2.6µM* | 2.6µM* | u
COc1ccc2nc(N=Nc3ccc(N(C)C)cc3)sc2c1 | -12% | -7% | 1% | u | 16µM* | 1%
Cc1ccc(NC(=O)Cn2c(=O)n(CCC(=O)NCc3ccccc3Cl)c(=O)c3ccccc32)c(C)c1 | -7% | x | 0% | -1% | -6% | x
CC(=O)Nc1cc(-c2nc3cc(Cl)ccc3o2)ccc1C | -13% | x | -2% | 0% | -15% | x
CCN(c1ccccc1)S(=O)(=O)c1ccc(C(=O)N2CCCC(C(F)(F)F)C2)cc1 (stereo unspecified) | -9% | -8% | -14% | 23µM* | 8.2µM* | -4%
CC(C)C[C@H]1CNC(=S)N1C[C@H]1CCCN1C[C@H](Cc1ccccc1)N1C[C@H](Cc2ccc(O)cc2)N(CC2CCCCC2)C1=S | -38% | 16µM* | 11µM* | 23µM* | 16µM* | 15µM*
CCOc1ccc(C(=O)NCCc2sc3nc(-c4ccc(Cl)cc4)nn3c2C)cc1OCC | -11% | x | -29% | u | u | x
Cc1ccccc1C(=O)N(Cc1ccc(N(C)C)cc1)Cc1ccco1 | -22% | x | x | 18µM* | u | x
CCOC(=O)c1cc2cc(OCc3ccccc3)ccc2nc1C | -26% | 2% | -12% | -25% | -19% | 1%
COc1ccccc1CNC(=O)COC(=O)c1ccccc1SCC(=O)N1CCCC1 | -17% | 7% | -29% | u | u | -1%
SMILES | HepG2 tox | HT1080 IDH1KD tx | TGFb SMAD3 inh | DT40 TDP1 no CPT | DT40 TDP1 CPT | HT1080NT lethal
CC1(C(=O)Nc2ccc3c(c2)OCCO3)CN(S(C)(=O)=O)CC(=O)N1CCc1c[nH]c2ccccc12 (stereo unspecified) | x | 5% | x | -10% | -8% | 4%
CCC(c1nnnn1CCOC)N1CCN(c2cccc(C(F)(F)F)c2)CC1 (stereo unspecified) | -2% | -13%[9.24 µM] | 1% | u | u | -2%
O=C(CN(Cc1ccc(F)cc1)S(=O)(=O)c1ccc(S(=O)(=O)N2CCOCC2)cc1)Nc1ccccc1 | 1% | 0% | 0% | -11% | -15% | 2%
O=C(Nc1nc(-c2ccccc2)cs1)c1ccc2c(=O)n3c(nc2c1)CCCCC3 | -23% | u | u | 8.2µM* | 16µM* | u
CCSc1ncc(Cl)c(C(=O)N(Cc2ccc(N(C)C)cc2)Cc2ccco2)n1 | -37% | x | x | 21µM* | u | x
Cc1cc(CC(=O)O)c2oc(-c3ccoc3)cc(=O)c2c1 | -6% | -2% | -4% | 0% | 10% | -4%
COc1ccc(-n2c(SCC(=O)N/N=C/c3ccccc3OCC(=O)O)nc3ccccc3c2=O)cc1 | 2% | 0% | 4% | 9% | -22% | 3%
CCOC(=O)C1CCN(C(=O)CSc2n[nH]c(-c3ccc(F)cc3)n2)CC1 | 2% | x | -17% | -16% | -23% | x
Cc1c(CNC2CCCCC2)c(C(=O)O)c(C)n1Cc1ccc(Cl)cc1 | 1% | x | -30% | u | u | x
Cc1nn(Cc2n[nH]c(=S)n2Cc2ccccc2)c(C)c1Cl | -13% | -4% | 18% | -21% | -1% | -2%
O=C(CC(c1ccccc1)c1ccccc1)Nc1ccc(Cl)cn1 | 4% | 15µM* | 8% | 18µM* | u | u
COc1ccc(NC(=O)CN(c2ccc(OC)cc2)S(=O)(=O)c2c(C)nn(C)c2C)cc1 | -24% | -1% | u | 12% | -9% | 2%
COc1ccc(-c2cn3c(n2)sc2cc(C(=O)Nc4cccc(SC)c4)ccc23)cc1 | -16% | x | -7% | 6.5µM* | 5.2µM* | x
NC(Cc1ccc(F)cc1)c1csc(Nc2nccc(C(F)(F)F)n2)n1 (stereo unspecified) | -112% | 15µM* | u | 15µM* | u | 23µM*
Cc1nn(C)c(C)c1CCNC(=O)Nc1cccc(Cl)c1C | 2% | x | -7% | -26% | 1% | x
Cn1c(Oc2cccc(Cl)c2)nc2c1c(=O)n(Cc1ccccc1Cl)c(=O)n2C | 2% | x | -9% | -27% | -20% | x
